The text below walks through data of PubChem BioAssay AID1814 (Broad Institute, 2009).

Out of some 300,000 compounds screened, about 22,000 (7.3%) were called active. Inconclusive results (about 2%) are left out. No stated cut-off is given here; in the data, active means activity score below about -60%; inconclusive means mostly about -28% to -61%; inactive means positive scores. The full list was thinned out, with actives kept by preference.

The assay can be described thus: Activators via SNCA 5'UTR binding, MLPCN (AID 1814). Conditions: alpha-synuclein 5'UTR reporter, activators screen; active compounds read low; tested at 7.5 µM.
As to `O=C(Nc1cc(C(F)(F)F)ccc1Cl)c1cc(C2CC2)on1`, the activity score is -77.3% (active).

In the case of `CC1(C)C=Cc2c(ccc3c2OC[C@@H](c2ccc(O)cc2O)C3)O1`, the activity score was -154% (active). For `S=C(NCc1ccco1)Nc1ccc2c(c1)OCCO2` the value was -105% (active). In the case of `CCCOc1ccc(C(=O)C(CCC(CNCC)C(=O)c2ccc(OCCC)cc2)CNCC)cc1` (configuration not stated), the activity score is 107% (inactive).

Turning to `CCCn1nnc2sc3c(c2c1=O)CCC(C)C3` (configuration not stated), the activity score is -131% (active). `Nc1c(C(=O)c2cccs2)sc2nsc(SCCN3CCCCC3)c12`: the activity score is -213% (active). As to `O=C(NCCNc1ccccc1[N+](=O)[O-])c1ccccc1F`, the activity score is -168% (active). For `CC(C)c1ccc(NC(=S)NC2CC3C=CC2C3)cc1` (configuration not stated) the value was -134% (active).

With `O=c1c2c(-c3ccccc3)ccnc2[nH]n1-c1ccccc1`, the activity score was -127% (active). The result for `COc1ccc(CCc2nc(-c3cccs3)no2)cc1` reads -148% (active). `CCN(CC)C(=O)CSc1ncnc2c1cnn2-c1ccccc1`: the activity score was -129% (active). For `CCCCOc1ccc(-c2nnc(-c3ccco3)o2)cc1` the value was 60.2% (inactive). As for `Cc1ccc2nc(-c3ccc(SCC(=O)Nc4cc(C)on4)nc3)[nH]c2c1`, the activity score was -160% (active). In the case of `CCOC(=O)c1ccc2c(c1)nc(C)n2CC`, the activity score is -141% (active). For `COc1ccc(C(CC(=O)c2ccccc2)S(=O)(=O)c2ccccc2)cc1` (configuration not stated), the activity score is -120% (active). With `N/C(=N\OC(=O)Cc1ccc([N+](=O)[O-])cc1)c1ccccn1`, the activity score was -161% (active). For `Cn1c(=O)n(C)c2cc(C(=O)Nc3ccc4c(c3)OCO4)ccc21` the value was -191% (active); for `Cn1c(COc2ccc(Cl)cc2)nc2ccccc2c1=O`, -91.8% (active). `O=C(NC(=S)NC1CCCCC1)c1ccc(Cl)cc1`: the activity score is -160% (active). The result for `CN(C(=O)CSc1nnnn1-c1ccccc1)C1CCCCC1` reads -63.1% (active); that for `O=C(N/N=C/c1cc2c(cc1Br)OCO2)C1COc2ccccc2O1` (configuration not stated), -96.1% (active); that for `CCc1ccc(NC2Nc3cc(C)nn3S2)cc1` (configuration not stated), -79.3% (active). The result for `O=C(Nc1ccc([N+](=O)[O-])cc1)C1CC12CCC2` (configuration not stated) reads -78.2% (active); that for `Cc1ccnc(Nc2nc3ccccc3s2)n1`, -81.3% (active). For `CN(Cc1ccco1)S(=O)(=O)c1nnc(NC(=O)c2ccccc2)s1` the value was -95.2% (active); for `Cc1cc2nc(SCCN3CCOCC3)[nH]c2cc1C`, -115% (active). As for `O=[N+]([O-])c1ccccc1N/N=C1\CCc2ccccc21`, the activity score is -187% (active). For `O=c1[nH]c(/C=C/c2cccc(Br)c2)nc2ccccc12` the value was -125% (active). Take `COc1cc(OC)c(C(=O)Nc2ccc(N(C)C)cc2)cc1OC`: the activity score was -129% (active).

As to `CC(C)(C)c1ccc(C(=O)NNC(=O)Cc2ccccc2)cc1`, the activity score was -84.3% (active). `O=C(Nc1ccc2nccnc2c1)c1ccco1`: the activity score is -105% (active). The result for `Cc1cccc(NC(=S)Nc2ccc(Cl)c(Cl)c2)c1` reads -115% (active); that for `O=C(CC1CCCCC1)NCc1ccccc1`, -86.3% (active). For `COc1ccc(C(=S)Nc2ccccc2)cc1` the value was -134% (active). The result for `Cc1ccc(NC(=S)NC2CCCC2)cc1` reads -65.1% (active). Consider `CN(c1ccc2nc3ccccc3c(=O)n2n1)C1CCCCC1`, for which the activity score is 119% (inactive).

Regarding `Brc1ccc(-c2noc(-c3ccccc3)n2)o1`, the activity score is -80.6% (active). The result for `CN(C)c1ccc(-c2nnc(-c3cccnc3)o2)cc1` reads -195% (active); that for `CC(=O)Nc1ccc(C(=O)/C=C/c2ccc[nH]2)cc1`, -142% (active); that for `CCCC(=O)N=c1sc2cccc(F)c2n1C`, -76.7% (active). For the compound `Cc1cc(C(=O)NCCc2ccc(Cl)cc2)c(C)o1`, the activity score was -131% (active). For `CCOC(=O)c1[nH]c2c(c1C)C(=O)CC(c1ccc(N(C)C)cc1)C2` (configuration not stated) the value was -105% (active); for `O=C(Nc1ccccc1)Nc1ccc(C(F)(F)F)cn1`, -120% (active). The result for `O=C(c1ccc(CSc2ccccc2)cc1)N1CCCCCC1` reads -99.5% (active); that for `Cc1ccccc1OCC(=O)Nc1ccc2c(c1)ncn2C`, -256% (active). For `O=C(NC1CCCC1)C(=O)c1c[nH]c2ccccc12` the value was -81.6% (active). Consider `Cc1ccc(NC(=O)Nc2cccnc2)cc1`, for which the activity score is -97.5% (active). As to `Cc1ccc(-c2nc(COC(=O)c3c(C)noc3C)cs2)cc1`, the activity score is -170% (active). The result for `Cc1noc(C)c1CCC(=O)N1CCCC(CO)(Cc2ccccc2)C1` (configuration not stated) reads -110% (active); that for `O=C1c2ccccc2C(=O)N1CCOc1ccc(F)cc1`, -91.2% (active). Turning to `CC(C)COC(=O)c1ccc(NC(=O)C2C3C=CC(C3)C2C(=O)O)cc1` (configuration not stated), the activity score is -101% (active). As to `CCNC(=O)N1CCNC(=O)C1CC(=O)Nc1ccc(C(=O)OCC)cc1` (configuration not stated), the activity score is -69.7% (active). The result for `Cc1ccc(C(=O)Nc2ccc(C)c(S(=O)(=O)N(C)C)c2)s1` reads -185% (active). The result for `O=C(CSC(=S)N1CCCCC1)c1c(F)cccc1F` reads -175% (active).

`COc1ccc(-n2cnc3cc(NCc4ccco4)ccc32)cc1`: the activity score is -126% (active). The result for `c1csc(-c2nc(-c3ccncc3)no2)c1` reads -153% (active); that for `COC(=O)c1ccc(CSc2nncn2C)cc1`, -112% (active). For `O=C(NCCSc1ccccc1)c1ccco1` the value was -162% (active); for `CC(=O)N(C)c1ccc(NC(=O)Nc2cccc3ccccc23)cc1`, -70.7% (active).

In the case of `Cc1ccc(NC(=O)C2CC2c2ccccc2)cc1` (configuration not stated), the activity score was -65.1% (active). As to `CS(=O)(=O)N1CCc2cc(C(=O)Nc3ccccc3)ccc21`, the activity score was -104% (active).

In the case of `O=C(Nc1nnc(-c2ccccc2F)s1)c1ccccc1F`, the activity score is -172% (active). Regarding `O=C(/C=C/c1ccc(Cl)cc1)Nc1ccc(Br)cn1`, the activity score was -62.5% (active). As for `COc1cc(/C=C2/C(=O)ON=C2C)ccc1OCc1cccc(F)c1`, the activity score was -149% (active). For `Cc1ccc(Cc2nc(-c3cccc(C)c3)no2)cc1` the value was -173% (active). The result for `Cc1nc2cc(NC(=O)NCc3ccccc3)ccc2o1` reads -102% (active). For `Cn1c(=NC(=O)c2cnccn2)sc2ccccc21` the value was -97.9% (active); for `OC(COc1ccc2ccccc2c1)CN1CCOCC1` (configuration not stated), -72.5% (active). As to `Cc1cccc(C(=O)Nc2ccc3c(c2)C(=O)N(CC(C)C)C3=O)c1`, the activity score was -149% (active).

As to `COc1cccc(C(=O)Nc2ccc(N3CCCC3)cc2)c1`, the activity score is -189% (active).

For `Cc1cccc(N2Cc3ccccc3C2=NC(=O)c2ccc(Cl)nc2)c1`, the activity score was -115% (active). For `O=C(NCCc1ccc(F)cc1)c1n[nH]c2ccccc12`, the activity score is -150% (active).

Take `CC(C)(C)C(=O)Nc1ccc(-c2cn3cccnc3n2)cc1`: the activity score was -130% (active).

`CSc1nc(-c2ccccc2)nc(C(Cl)Cl)n1`: the activity score is 114% (inactive). As for `N/C(=N\OC(=O)c1ccc2c(c1)OCO2)c1ccc(Br)cc1`, the activity score was -162% (active).

As to `COc1cccc(NC(=S)C(C#N)=C2N(C)c3ccccc3N2C)c1`, the activity score is -86.1% (active). For `CCOc1cc(/C=N/Nc2cc(C)nc3ccc(C)cc23)ccc1O` the value was -66.2% (active).

On to `COc1ccc(-c2cn3cccnc3n2)cc1`, for which the activity score is -75.4% (active). As to `Cc1[nH]c(=O)c(C(=O)/C=C/c2ccccc2)c2c1CCCC2`, the activity score is -146% (active).

Turning to `O=C(Nc1ccccc1)c1ccc(NC(=O)c2cccs2)cc1`, the activity score is -107% (active). As for `COc1ccccc1C1=Nc2cccc3cccc(c23)N1`, the activity score is -62.4% (active). The result for `Nc1ccccc1/C=N\N=C/c1ccccc1N` reads -112% (active). With `Cc1ccc(-n2nc3cc(Cl)c(NC(=O)c4ccco4)cc3n2)cc1`, the activity score is -179% (active). On to `Cc1cccc(NC(=S)NC(=O)c2ccc(Br)o2)c1`, for which the activity score is -131% (active). For `CCOc1ccc(/C(O)=C2\C(=O)C(=O)N(c3ccc(OC)cc3)C2c2ccccc2[N+](=O)[O-])cc1` (configuration not stated) the value was -69.2% (active). For `CC(C)(C)C(=O)CSc1nc2ccccc2o1`, the activity score was -109% (active).

Take `COc1ccc(-c2nnc(SCC(=O)c3cccs3)o2)c(OC)c1`: the activity score was -106% (active). For the compound `Cc1c(C)c2cc3c4c(oc3c(C)c2oc1=O)CCCC4`, the activity score is -61.9% (active). For the compound `O=C(CSc1nc2ccccc2o1)N/N=C/c1ccccc1C(=O)O`, the activity score was -97.9% (active). The result for `Oc1c(CN2CCN(c3ccc(F)cc3)CC2)cc(Cl)c2cccnc12` reads 69.6% (inactive); that for `c1cnc(Nc2nc(-c3ccc4ccccc4c3)cs2)nc1`, -125% (active); that for `Cc1cc(N/C=C\C(=O)c2ccc(Cl)c(Cl)c2)no1`, -231% (active). The result for `Cc1c(C(=O)N2CCCc3ccccc32)sc2nc(-c3ccccc3)cn12` reads -83.5% (active); that for `COc1ccc(-c2cn(-c3ccc(OC)cc3)c(=S)[nH]2)cc1`, -129% (active). The result for `CN1CCN(c2ccc(NC(=O)c3ccccc3)cc2)CC1` reads -102% (active); that for `N/C(=N\OC(=O)CCC1CCCCC1)c1ccccn1`, -180% (active). With `COc1ccccc1NC(=O)C1=C(C)Nc2nc3ccccc3n2C1c1cccs1` (configuration not stated), the activity score is 106% (inactive).

With `COc1ccc(-c2nc3cc([N+](=O)[O-])ccc3o2)cc1OC`, the activity score is -65.4% (active). The result for `CC1CCCC(NC(=O)c2cccc(N3CCCC3=O)c2)C1C` (configuration not stated) reads -74.5% (active); that for `CC1CCN(c2ccc(-c3ccc(NC(=O)c4ccco4)cc3)nn2)CC1`, -144% (active).

As to `COC(=O)c1c(NC(=O)c2ccc(S(=O)(=O)N3CCOCC3)cc2)sc2c1CCN(C(C)C)C2`, the activity score is -85.3% (active). As to `CN(C)c1ccc(/C=C/C(=O)c2ccc(O)cc2)cc1[N+](=O)[O-]`, the activity score is -203% (active). With `Cc1ccc(-c2csc(NC(=O)c3cccs3)n2)cc1`, the activity score is -239% (active). Regarding `Cc1cccc(NC(=O)Cc2ccc(Br)cc2)n1`, the activity score is -90.2% (active).

As to `Cc1ccn(-c2cccc(-n3ccc(C)n3)n2)n1`, the activity score was -93% (active). Turning to `COc1ccccc1N1CCN(/N=C\C(Br)=C\c2ccccc2)CC1`, the activity score is -74.9% (active). Turning to `COc1cc(SC)ccc1C(=O)NCCOc1ccccc1Cl`, the activity score is -151% (active).
